Source: PubChem (several laboratories)
TWEAK-Fn14 inh: blocks TWEAK-Fn14 interaction in a reporter cell assay. TWEAK-stimulated Fn14 reporter cells, luciferase luminescence, 8 h. AID 1159606. 360,000 tested, 2% active. inhibition, % at 10 µM; in the data active = inhibition above about 50%
MITF TRPM1 inh: MITF TRPM1 promoter inhibition in SK-MEL-5 cells; 330,000 tested, 0.83% active; inhibition, % at 12.5 µM; AID 488899; SK-MEL-5 TRPM1 promoter luciferase, 24 h;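 active = mean inhibition across replicates of 60% or more, whatever share of single replicates reaches that level; inconclusive = some that reach 60%, reason not given; inactive = mean inhibition across replicates below 60%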
Shn3 3UTR inh: inhibitors of Schnurri-3 3'UTR reporter in osteoblasts; inhibition, % at 12.5 µM; Clone20 osteoblast Shn3 3'UTR firefly luciferase, 24 h; 360,000 tested, 0.52% active;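 active = mean inhibition of at least 75% with every replicate also reaching 75%; inconclusive = mean inhibition at least 75% but some replicate below; inactive = mean inhibition below 75%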
TROY signal inh: blocks TROY-dependent signaling in reporter cells; Q293 LMP1-TROYcd NF-kB luciferase reporter, 4 h; inhibition, % at 10 µM; 360,000 tested, 0.98% active; AID 1347056;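 active = compounds whose plate-normalised and pattern-corrected inhibition of the luciferase reporter signal at the single screening dose is 50% or more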
EBV LMP1 NFkB: inhibitors of Epstein-Barr LMP1-induced NF-kappaB reporter; 350,000 tested, 0.69% active; AID 504558; LMP1-induced NF-kappaB luciferase reporter cells, luminescence; inhibition, % at 12.5 µM; in the data active = inhibition above about 41%; inconclusive = no clear call, values can overlap the other calls
HIF-2a block: HIF-2a inhibition; 786-0 RCC cells HIF-2a reporter, luciferase luminescence, overnight; inhibition, % at 18.8 µM; 360,000 tested, 0.72% active;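 active = inhibition of the luminescence signal of 40% or more relative to plate controls, in a single-dose primary screen at 18.75 µM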
Mdm2-MdmX confirm: confirmation of inhibitors of human Mdm2/MdmX interaction, set 2; shares compounds with HIF-2a block; SaOS-2 split-luciferase Mdm2/MdmX complementation, luminescence; inhibition, % at 8 µM; 740 tested, 99% active; AID 504601;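 active = mean inhibition of the luminescence signal across two replicates at or above 26 percent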
Target sequence (O15151 whole entry, looked up): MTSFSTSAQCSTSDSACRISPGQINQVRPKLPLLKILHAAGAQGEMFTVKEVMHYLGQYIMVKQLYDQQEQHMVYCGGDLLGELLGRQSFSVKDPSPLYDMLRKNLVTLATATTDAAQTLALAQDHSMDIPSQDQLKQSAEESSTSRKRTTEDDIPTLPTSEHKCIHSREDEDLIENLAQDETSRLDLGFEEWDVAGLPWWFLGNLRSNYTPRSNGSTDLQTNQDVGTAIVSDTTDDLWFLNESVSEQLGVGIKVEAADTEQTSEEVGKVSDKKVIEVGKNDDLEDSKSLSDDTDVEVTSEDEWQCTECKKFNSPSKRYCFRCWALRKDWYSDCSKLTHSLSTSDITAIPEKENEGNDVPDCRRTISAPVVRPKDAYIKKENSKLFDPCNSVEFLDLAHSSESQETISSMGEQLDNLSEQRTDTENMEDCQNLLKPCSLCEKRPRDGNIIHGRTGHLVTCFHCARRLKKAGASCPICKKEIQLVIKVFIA
Target sequence (Q00987 whole entry, looked up): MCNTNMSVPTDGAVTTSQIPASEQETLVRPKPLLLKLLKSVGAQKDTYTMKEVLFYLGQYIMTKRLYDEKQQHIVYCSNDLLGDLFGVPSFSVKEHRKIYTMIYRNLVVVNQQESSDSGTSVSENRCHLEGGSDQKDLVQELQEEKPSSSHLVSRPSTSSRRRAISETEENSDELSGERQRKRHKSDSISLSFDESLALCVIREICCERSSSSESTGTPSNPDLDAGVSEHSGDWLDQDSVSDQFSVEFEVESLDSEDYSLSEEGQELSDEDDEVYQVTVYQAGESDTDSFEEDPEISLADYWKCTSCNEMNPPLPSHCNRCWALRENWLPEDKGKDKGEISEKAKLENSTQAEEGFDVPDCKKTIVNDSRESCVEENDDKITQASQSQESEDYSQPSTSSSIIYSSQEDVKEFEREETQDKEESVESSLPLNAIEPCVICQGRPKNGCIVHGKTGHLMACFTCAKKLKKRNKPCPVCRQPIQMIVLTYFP
HIF-2a conf: confirmation of HIF-2a inhibitors | 786-0 RCC cells, HIF-2a luciferase reporter luminescence, overnight | AID 651580 | shares compounds with HIF-2a block | inhibition, % at 18.8 µM | 1,800 tested, 56% active;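 active = mean inhibition across four replicates of at least 40 percent at the single tested concentration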
HIF-1a cs: counter-screen for HIF-2a inhibitors: HIF-1a inhibition in MiaPaCa-2 cells; MiaPaCa-2 HIF-1a luciferase reporter, desferoxamine, overnight; shares compounds with HIF-2a block; inhibition, % at 18.8 µM; 1,800 tested, 72% active;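 active = mean inhibition of the reporter signal across four replicates at the single tested dose of 50% or more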
A number is an active result; 0 = inactive; ? = inconclusive; - = no result given. In the library only some 3.4% were active in any assay of this set; here they are far more common.

SMILES | TWEAK-Fn14 inh | MITF TRPM1 inh | Shn3 3UTR inh | TROY signal inh | EBV LMP1 NFkB | HIF-2a block | HIF-2a conf | HIF-1a cs | others
CSc1ccc(/C=N/Nc2cccc(C(=O)O)c2)cc1 | 0 | 79 | 0 | 0 | 56 | 71 | 85 | 0
CC1CCN(c2nc3ccc(C(=O)NCCCN4CCCCC4)cc3s2)CC1 | 0 | 0 | 0 | 0 | 0 | 0 | - | -
Cc1cc(OCC(=O)Nc2ccccc2N2CCOCC2)c(C(C)C)cc1Cl | 0 | 0 | 0 | 0 | 0 | 0 | - | -
O=C(CSc1nnc(-c2ccc(Br)cc2)o1)Nc1cccc(C(=O)O)c1 | 0 | 88 | 0 | 0 | 75 | 63 | 63 | 0
CC(C)(C)NCC(=Cc1ccccc1)C(=O)c1ccccc1 | 99 | 98 | 97 | 0 | 87 | 80 | 99 | 107
Cc1cc(C)c(C(N)=O)c(SCC(=O)c2cc(C)n(-c3cc(C)on3)c2C)n1 | 0 | 0 | 90 | 0 | 0 | 0 | - | -
CC(C)C1OC(CCc2ccccc2)Cc2[nH][nH]c(=O)c21 (stereo not drawn) | 0 | - | - | 0 | - | 0 | - | -
CC(NC(=O)CN(c1cccc(C(F)(F)F)c1)S(=O)(=O)c1ccc(Cl)c([N+](=O)[O-])c1)c1ccccc1 (stereo not drawn) | 0 | 79.3 | 0 | 0 | 0 | 78.1 | 0 | 102.8
COc1cc(/C=C2/SC(=S)N(Cc3ccccc3)C2=O)ccc1OS(C)(=O)=O | 0 | 0 | 0 | 0 | 0 | 0 | - | -
CC1(c2nc3ccccc3[nH]2)c2ccccc2C(=O)N1Cc1ccccc1 (stereo not drawn) | 0 | - | - | 0 | - | 0 | - | -
CN(CC(=O)Nc1cccc(F)c1)CC(=O)Nc1cccc(S(=O)(=O)N(C)c2ccccc2)c1 | 0 | 0 | 0 | 0 | 0 | 0 | - | -
O=S(=O)(/C(=C/c1ccc(C(F)(F)F)cc1)c1nc2ccccc2[nH]1)c1ccccc1 | 62.9 | 90.5 | 0 | 0 | 0 | 89.9 | 98.9 | 107.1
COC(=O)c1ccc(CNC(=O)C2CCC(=O)N(CCc3ccccc3)C2)cc1 (stereo not drawn) | 0 | 0 | 0 | 0 | 0 | 0 | - | -
N=c1c2c(-c3ccccc3)c(-c3ccccc3)n(Cc3ccco3)c2ncn1CCCn1ccnc1 | 0 | 88.2 | 0 | 0 | 0 | 69.4 | 0 | 74.4
C=CCNC(=O)/C(C#N)=C/c1ccc(OS(=O)(=O)c2ccc(C)cc2)c(OC)c1 | 0 | 0 | 0 | 0 | 0 | 59 | 46 | 97
COc1ccc(C)c2sc(N(CCCN(C)C)C(=O)c3ccc4c(c3)OCCO4)nc12 | 0 | 0 | 0 | 0 | 0 | 0 | - | -
CC(C)c1nc(Cl)c(C#N)c2c1CCC2 | 0 | 0 | 0 | 0 | 0 | 0 | - | -
Oc1ccc(N=Nc2ccc3c(c2)OCCO3)c2cccnc12 | 0 | 64.7 | 93.4 | 76.0 | 60.0 | 0 | - | - | Mdm2-MdmX confirm=88.7
O=C(CN1C(=O)C2C3C=CC(C3)C2C1=O)Nc1ccc(F)cc1 (stereo not drawn) | 0 | 0 | 0 | 0 | 0 | 0 | - | -
N=c1c2c(-c3ccccc3)c(-c3ccccc3)n(Cc3ccco3)c2ncn1Cc1ccccc1 | 0 | 0 | 0 | 0 | 0 | 0 | - | -
N#C/C(=C\c1ccccc1[N+](=O)[O-])C(=O)NCc1ccccc1 | 0 | 0 | 0 | 0 | 0 | 0 | - | -
O=C(Nc1cc(Cl)cc2c1-c1ccc(Cl)cc1C2O)C(Cl)Cl (stereo not drawn) | 0 | 0 | 0 | 0 | 0 | 45 | 0 | 72
Cc1cccc(NC(=S)NNc2ncc(C(F)(F)F)cc2Cl)c1 | 0 | 0 | 0 | 0 | 0 | 50 | 57 | 0
Cc1c(C(=O)N/N=C/c2ccc(O)c(Br)c2)sc(N)c1C#N | 0 | 0 | 0 | 0 | 0 | 0 | - | -
CC(=O)Cn1ncc(Br)c(Br)c1=O | 86 | 99 | 97 | 65 | 0 | 97 | 95 | 105
SMILES | TWEAK-Fn14 inh | MITF TRPM1 inh | Shn3 3UTR inh | TROY signal inh | EBV LMP1 NFkB | HIF-2a block | HIF-2a conf | HIF-1a cs | others
COC(=O)CCS(=O)(=O)c1nc(-c2ccccc2)cc(C(F)(F)F)n1 | 90.5 | 94.0 | 0 | 0 | 0 | 87.6 | 98.6 | 107.0 | Mdm2-MdmX confirm=103.2
O=C1OCCC1=COCCCCCOC=C1CCOC1=O | 0 | - | 0 | 0 | 0 | 0 | - | -
O=C(O)CSc1nnc(-c2ccco2)o1 | 0 | 0 | 0 | 0 | 0 | 0 | - | -
CCCCNC(=O)c1cc2c(=O)n(CC)c3ccccc3c2s1 | 0 | 0 | 0 | 0 | 0 | 0 | - | -
CC(=O)N1CCN(S(=O)(=O)c2cccc(C(=O)N3CCN(S(=O)(=O)c4c(C)c(C)cc(C)c4C)CC3)c2)CC1 | 0 | - | 0 | 0 | 0 | 0 | - | -
CCN1/C(=C/c2cccc[n+]2C)Sc2ccc(OC)cc21 | 0 | 0 | 0 | 0 | 0 | 0 | - | -
O=c1[nH]c2ccccc2nc1/C=C(\O)C1CC1 | 0 | 0 | 0 | 0 | 0 | 0 | - | -
CCCCNCc1nc2ccccc2c(=O)[nH]1 | 0 | 0 | 0 | 0 | 0 | 0 | - | -
CCOC(=O)c1c(C(F)(F)F)cc(-c2ccc(F)cc2)nc1C | 0 | 0 | 0 | 0 | 0 | 0 | - | -
CCCNC(=O)c1nnsc1S(=O)(=O)c1ccc(Cl)cc1 | 70 | 86 | 92 | 73 | ? | 79 | 69 | 57 | Mdm2-MdmX confirm=103
CN(C)S(=O)(=O)c1ccc(Cl)c(C(=O)Nc2nc3ccccc3[nH]2)c1 | 0 | 0 | 0 | 0 | 0 | 0 | - | -
CCn1nccc1NC(=O)c1ccc2sc([C@@H]3O[C@H](CO)[C@H](O)[C@H](O)[C@H]3O)nc2c1 | 0 | - | 0 | 0 | - | 0 | - | -
CC(C)Oc1ccc2c(=O)c(-c3ccccc3)coc2c1 | 0 | 0 | 0 | 0 | 0 | 0 | - | -
COC(=O)C1=C(C)N(Cc2ccccc2)C(=NCCc2c[nH]c3ccccc23)N[C@H]1c1ccccc1 | 0 | 0 | 0 | 0 | 0 | 0 | - | -
C=C(C)[C@@H]1C2=CC(C(=O)OC)=C(C[C@H](C(=C)C)[C@H]3O[C@H]3C3=C[C@H]1OC3=O)O2 | 72 | - | 98 | 0 | - | 88 | 89 | 106
Cc1cc(C)cc(NS(=O)(=O)c2ccc(-c3cnc(C4CC4)o3)cc2)c1 | 0 | 0 | 0 | 56 | 0 | 40 | 0 | 60
O=C(Nc1ccc(Cl)cc1Cl)c1cccc(N2C(=O)C=CC2=O)c1 | 0 | 0 | 0 | 0 | 0 | 44 | 80 | 0
COCCCNC(=O)Cn1ccc(N)nc1=O | 0 | 0 | 0 | 0 | 0 | 0 | - | -
O=c1c2ccccc2nc(/C=C/c2ccc([N+](=O)[O-])o2)n1CCCO | 0 | 98 | 96 | 0 | 84 | 80 | 54 | 106
O=C(Nc1nc2ccccc2[nH]1)C1CCCO1 (stereo not drawn) | 0 | 0 | 0 | 0 | 0 | 0 | - | -
CC(O)CC(=O)OC[C@]12CC[C@H]3[C@@](C)(CC[C@H]4C(C)(C)CCC[C@]34C)[C@@H]1CC(C1=CC(=O)OC1O)O2 (stereo partly drawn) | 106 | - | 93 | 89 | - | 93 | 96 | 107
